Among the data in PubChem BioAssay AID799 (SRMLSC, 2007) are viability increase values, retold here.

Out of some 140,000 compounds screened, about 840 (0.6%) were called active. The entries come from a sample that favours actives as a whole. Values without a mark were called inactive.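 How the source made its calls: active means viability gain under doxorubicin at or above a set limit, the compound median plus 3 SD (cut at about 4.7% in these data); inactive means the rest.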

The assay in a line: protection of MRP-1-high cells against doxorubicin toxicity – H69AR cells, CellTiter-Glo, MRP-1 activator project, primary screen (AID 799).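 Further: MRP-1 overexpressing cells given doxorubicin 25 µM after compound pretreatment; 18-22 h compound pretreatment then 72 h with doxorubicin before readout; 0% = doxorubicin-only wells and 100% = vehicle-treated cells without doxorubicin.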 To be noted: viability rescue, at 10 µM, hits give high values.
As to `O=C(NCc1ccco1)C1CCCN(S(=O)(=O)c2cnc[nH]2)C1` (stereo not drawn), the viability increase was -1.18%.

For the compound `Cc1cccc(C(=O)Nc2ccc(CC(=O)O)cc2)c1`, the viability increase was -0.27%.

Turning to `CC(C)CN(C(=O)CN1CCN(S(=O)(=O)c2ccccc2)CC1)c1c(N)n(CC(C)C)c(=O)[nH]c1=O`, the viability increase was 0.86%.

Turning to `Oc1c(C(c2cccs2)N2CCN(c3ccc(F)cc3)CC2)sc2ncnn12` (stereo not drawn), the viability increase was 10.6% (active).

As to `Oc1c(C(c2ccco2)N2CCC3(CC2)OCCO3)sc2ncnn12` (stereo not drawn), the viability increase is 0.05%.

Regarding `Cc1ccc(S(=O)(=O)N(Cc2ccc(Cl)cc2)c2ccccc2C(=O)NCc2cccnc2)cc1`, the viability increase was -2.38%.

Regarding `CCn1c2ccccc2c2cc(NC(=O)COC(=O)c3ccccc3Br)ccc21`, the viability increase is -1.59%.

For the compound `CC(NC(=O)COC(=O)C1CCN(S(=O)(=O)c2ccccc2C(F)(F)F)CC1)c1ccccc1` (stereo not drawn), the viability increase was -1.86%.

For the compound `CCCc1ccc(-c2c(C)sc(NC(=O)c3ccnn3C)c2C#N)cc1`, the viability increase was -1.28%.

Regarding `Cc1c(Cl)cccc1NC(=S)NCc1ccc2c(c1)OCO2`, the viability increase was -4.04%.

On to `COc1cc(C(=O)Nc2cc(C(F)(F)F)ccc2N2CCOCC2)ccc1O`, for which the viability increase was -4.55%.

For the compound `CC(C)(C)c1ccc(C(=O)NCc2nnc(SCC(=O)N3CCCc4ccccc43)n2-c2ccccc2)cc1`, the viability increase is -0.43%.

Regarding `COc1ccc(C(=O)ON=C2c3ccccc3-c3ccccc32)cc1OC`, the viability increase was -0.45%.

Regarding `Cc1scc(C(=O)NNC(=S)NCC(C)C)c1C`, the viability increase was 0.83%.

For `O=C(Cc1ccccc1)Nc1cccc(C(=O)N/N=C/c2ccco2)c1`, the viability increase was -0.32%.

Turning to `C/C(=N/NC(=O)CSc1ccccn1)c1ccc([N+](=O)[O-])cc1`, the viability increase is 5.38% (active).

Consider `Cn1nnc(NC(=O)CSc2ncn[nH]2)n1`, for which the viability increase is -0.73%.

As to `O=C(NCC(F)(F)F)Nc1nnc(C(F)(F)F)s1`, the viability increase was 7.12% (active).

In the case of `COc1ccc2c(c1)C(SCC(=O)NCc1ccccc1)CC(C)(C)O2` (stereo not drawn), the viability increase is -1.61%.

Turning to `COCC(C)n1c(C)cc(C(=O)CSc2cc(C)c3ccccc3n2)c1C` (stereo not drawn), the viability increase was 0.22%.

As for `COc1ccc2nc(NC(=O)[C@@H]3CCCN3C(=O)c3cccs3)sc2c1`, the viability increase was -1.42%.

For the compound `CC(C)COP(=O)(c1ccc(N(C)C)cc1)C(Nc1ccccc1)c1cccnc1` (stereo not drawn), the viability increase is -3.48%.

As to `COc1cc2c(cc1NC(=O)COC(=O)/C=C/c1ccccc1)oc1ccccc12`, the viability increase was -4.74%.

As to `O=C(c1ccco1)N1CCN=C1SCc1cccc(Cl)c1`, the viability increase was 1.42%.

Consider `CCN(C(=O)COC(=O)c1c(NC(C)=O)sc(C)c1C)C1CCS(=O)(=O)C1` (stereo not drawn), for which the viability increase is -2.05%.

Regarding `Cc1cccc2cc(CN(Cc3cccs3)C(=S)NCc3ccco3)c(=O)[nH]c12`, the viability increase is 5.98% (active).

On to `Cc1cccc(OCc2ccc(C(=O)Nc3ccc(F)cc3)cc2)c1`, for which the viability increase is 4.9% (active).

In the case of `Cc1cc(C)cc(C(=O)N2CCN=C2SCc2ccc([N+](=O)[O-])cc2)c1`, the viability increase was -4.17%.

On to `CCC1CCCCN1C(=S)Nc1ccc(SC(F)F)cc1` (stereo not drawn), for which the viability increase was 1.82%.

As for `C=CCNC(=O)c1ccccc1NC(=O)c1ccc(Cl)c(S(=O)(=O)Nc2cccc(C)c2C)c1`, the viability increase is 5.97% (active).

As to `Cc1cc(NS(=O)(=O)c2ccc(NC(=S)NC(=O)c3ccc(F)cc3Cl)cc2)no1`, the viability increase was -2%.

`Cn1cc(C(=O)NCc2ccccc2F)cn1`: the viability increase was -0.72%.

Take `O=C1CCCC(O)=C1N=Nc1ccc2ncsc2c1`: the viability increase was -2.88%.

Take `Cc1ccc(C(=O)/C=C/Nc2ccc(S(=O)(=O)Nc3onc(C)c3C)cc2)cc1`: the viability increase was -1.44%.

As for `COc1ccc(NS(=O)(=O)c2ccc(NC(=O)C(C)(C(F)(F)F)C(F)(F)F)cc2)nn1`, the viability increase is -0.72%.

Consider `COc1cccc(C2SCC(=O)N2c2cccc(C)c2)c1OC` (stereo not drawn), for which the viability increase was -1.69%.

On to `Cn1ncc(Br)c1C(=O)NCc1cccs1`, for which the viability increase was -2.03%.

Regarding `Cc1ccccc1NC(=O)c1ccccc1NS(=O)(=O)c1cccc2cccnc12`, the viability increase is -3.17%.

Consider `CCCN(CC1COc2ccccc2O1)C(=S)Nc1ccc(C)cc1` (stereo not drawn), for which the viability increase was -0.89%.

On to `CC(C)CNC(=O)C(=O)Nc1ccc(N(C)C)cc1`, for which the viability increase is 0%.

With `Cc1cc(C(=O)OCC(=O)Nc2ccc(F)c(F)c2)c(C)o1`, the viability increase was 7.91% (active).

`Clc1cccc(CN2COc3c(cc(Cl)c4cccnc34)C2)c1`: the viability increase was -5.22%.

Consider `CCN(CC)CCNCc1ccc(OCc2ccc(Cl)nc2)c(OC)c1`, for which the viability increase is 1.21%.

On to `CCC(=O)Nc1ccc(C(=O)Nc2cccc(OC)c2)cc1`, for which the viability increase is -2.62%.

`Cn1c(=O)c(Sc2ccc(Cl)cc2)c(O)c2ccccc21`: the viability increase is -2.5%.

Turning to `Cc1cccnc1NC(=O)CSc1nnc(COc2ccc(C(C)C)cc2)n1C`, the viability increase was 0.08%.

With `N=c1n(CCc2ccccc2)c2ccccc2n1Cc1ccccc1F`, the viability increase is -4.33%.

Consider `COc1nc(N(C)C)nc(N2CC(=O)N(CCNS(=O)(=O)c3ccc(C)cc3)C2=N)n1`, for which the viability increase was -2.66%.

Turning to `COc1cccc(/C=N\NC(=O)C2=NNC(=O)C2C)c1O` (stereo not drawn), the viability increase was 8.24% (active).

For the compound `OC(COc1ccc2c(c1)CCC2)CN1CCN(c2cccc(Cl)c2)CC1` (stereo not drawn), the viability increase is -3.05%.

Consider `O=C(NCc1cccs1)C(=O)NCC1OCCCN1S(=O)(=O)c1ccc(F)cc1` (stereo not drawn), for which the viability increase is -1.49%.

Take `COc1ccc(-c2nn(-c3ccccc3)cc2C(=O)Nc2nc(CC(C)=O)ns2)cc1`: the viability increase is 6.77% (active).

Take `CC(C)(C)NC(=O)C(=O)NCc1ccncc1`: the viability increase was -2.66%.

As for `Cc1cccc(C)c1NC(=O)CSc1ccc([N+](=O)[O-])cn1`, the viability increase was -2.01%.

For `CN1/C(=C\C(=O)c2cccnc2Cl)C(C)(C)c2ccccc21`, the viability increase was -0.96%.

As to `O=C1N/C(=C/c2cccn2-c2ccccc2)C(=O)N1c1cccc(Cl)c1`, the viability increase is -0.22%.

Consider `Cc1cccc(CC(=O)N2CCN=C2SCc2ccc([N+](=O)[O-])cc2)c1`, for which the viability increase is -3.9%.

For `Cc1ccccc1NC(=O)CNc1ccccc1N1CCCCC1`, the viability increase was -3.04%.

In the case of `CCN(C(=O)CSc1ncn[nH]1)c1cccc2ccccc12`, the viability increase was 1.04%.

Regarding `COc1ccc(CC(=O)Nc2ccc(C(=O)NC(C)(C)C)cc2)cc1`, the viability increase was 0.14%.

For the compound `Cc1ccc(C2=N/C(=C\c3ccc(OS(=O)(=O)c4ccc(C)cc4)cc3)C(=O)O2)cc1`, the viability increase was -1.26%.

With `COc1ccccc1C(=O)Nc1ccc(OCc2nnc3c4ccccc4c(C)nn23)cc1`, the viability increase is 0.29%.

In the case of `CCn1cc(/C=C2/SC(=S)NC2=O)c(C)n1`, the viability increase was -3.74%.

With `CC(C)CNC(=O)COC(=O)/C=C/c1ccco1`, the viability increase is 1.16%.

In the case of `Cc1ccc(C(=O)C(=S)N2CCOCC2)cc1`, the viability increase was -2%.

As to `CCOC(=O)C(NC(=O)CC(C)C)(Nc1sc2c(c1C(N)=O)CCCC2)C(F)(F)F` (stereo not drawn), the viability increase was -2.1%.

In the case of `CC1CCN(C(=O)c2ccc(CSc3ccc(Cl)cc3)cc2)CC1`, the viability increase was -2.43%.

In the case of `Cc1cc(C(=O)OCC(=O)c2c(N)n(C)c(=O)n(C)c2=O)c(C)o1`, the viability increase is -2.26%.

In the case of `CCOc1ccc(Oc2nc(C)cc(OC)n2)nn1`, the viability increase is 0.08%.

In the case of `CCC(=O)N1CCN=C1SCc1ccc(F)cc1`, the viability increase was 5.28% (active).

Turning to `CCC(C(=O)OCC(=O)Nc1c(Cl)cc(Cl)cc1Cl)c1ccccc1` (stereo not drawn), the viability increase is 0.97%.

For the compound `COc1cc(NC(=S)NCCSc2ccc(C)cc2)cc(OC)c1`, the viability increase was -3.24%.

On to `CC(C)(C)C1CCC(OC(=O)CCC(=O)Nc2ccccc2)CC1` (stereo not drawn), for which the viability increase is 3.57%.

Turning to `COc1ccc(C(=O)Nc2ccccc2C(=O)N/N=C/c2ccccc2OC)cc1`, the viability increase was -3.65%.

In the case of `Cc1cc(/C=C2/NC(=O)NC2=O)c(C)n1-c1cccnc1`, the viability increase is -1.48%.

Take `COc1cccc(/C(C)=N/Nc2ncc(Cl)cc2Cl)c1`: the viability increase was -1%.

Take `COc1ccc([N+](=O)[O-])cc1NC(=O)CCc1ccccc1`: the viability increase is -1.62%.

For `O=C(Nc1ccn(Cc2ccc(F)cc2)n1)c1ccncc1`, the viability increase was 1.75%.

In the case of `O=C1CSC2=NCN(c3ccccc3)CN12`, the viability increase was 8.4% (active).

Consider `Cc1ccc(S(=O)(=O)Nc2ccc3ncccc3c2)cc1`, for which the viability increase is 5.23% (active).

`CCC1(C)Cc2c(sc3nnn(CC(=O)Nc4ccc(Cl)cc4)c(=O)c23)CO1` (stereo not drawn): the viability increase is 9.27% (active).

Consider `COc1ccc(NS(=O)(=O)c2ccc(NC(=S)NC(=O)/C=C/c3ccc(C)cc3)cc2)nn1`, for which the viability increase is -3.16%.

In the case of `COC(=O)c1ccccc1NC(=O)CSc1ccccn1`, the viability increase was -0.18%.

For `CC(C)(C)c1ccc(C(=O)CSc2ncn[nH]2)cc1`, the viability increase was 9.85% (active).

`CSCCC(NC(=O)c1cc([N+](=O)[O-])cc([N+](=O)[O-])c1)c1nc2ccccc2[nH]1` (stereo not drawn): the viability increase is -3.92%.

In the case of `Cc1cccc(C)c1-n1c(C)cc(/C=C2\C(=O)NN(c3ccccc3)C2=O)c1C`, the viability increase is 7.89% (active).

Regarding `COc1ccc(C2CC(c3cccs3)=NN2C(=O)COC(=O)c2cc3ccccc3cc2O)cc1OC` (stereo not drawn), the viability increase is -0.45%.

On to `CCOc1ccc(Nc2nc(Cl)nc(N3CCN(c4ccc(OC)cc4)CC3)n2)cc1`, for which the viability increase was 1.19%.
